Measurements taken from PubChem BioAssay AID602342 (Broad Institute, 2012).
The whole screen tested about 340,000 compounds, of which about 1,000 (0.29%) were called active.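 How the source made its calls: active means mean replicate activation score at least 90 and every replicate individually at or above 90; inconclusive means only one of the two criteria met; inactive means neither criterion met.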 The sample as a whole holds a higher share of actives than the screen did.

Test: compounds raising miR-122 luciferase sensor output – cell-based, single point, plate reader, miR-122 inhibitor project, primary screen (AID 602342);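 further: higher luciferase means less miR-122 activity so hits act as miR-122 inhibitors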
Details: Huh7 miR-122 Renilla luciferase sensor, 48 h, hits give high values, neutral wells = 0, positive control = 100; at 16.7 µM unless noted

Row | SMILES | activation (reporter increase)
1 | Cn1c(=O)c2cn(-c3cccc4ccccc34)cc2n(C)c1=O | -1.8% [at 12.5 µM] (inactive)
2 | COc1ccc(N2CC(NS(=O)(=O)c3ccc4ccccc4c3)CC2=O)cc1 (configuration not stated) | -5.35% [at 12.5 µM] (inactive)
3 | Cc1sc2ncnc(SCC(=O)Nc3ccc(CN4CCCC4)cc3)c2c1C | 2.95% [at 12.5 µM] (inactive)
4 | O=S(=O)(NC1CCCC1)c1ccc(-n2cnnn2)cc1 | -2.1% [at 12.5 µM] (inactive)
5 | O=S(=O)(/C=C/c1ccccc1)NCCc1ccccn1 | 73.3% [at 12.5 µM] (inactive)
6 | COCC(=O)Nc1ccc2c(c1)[C@@H]1C[C@H](CC(=O)NCc3cc(F)ccc3F)O[C@@H](CO)[C@@H]1O2 | 12.6% (inactive)
7 | CO[C@@H]1CN(C)C(=O)c2ccc(NC(=O)C3CCC3)cc2OC[C@H](C)N(C(=O)CN(C)C)C[C@H]1C | -7.5% (inactive)
8 | CNC(=O)C[C@@H]1CC[C@@H]2[C@H](COC[C@H](O)CN2Cc2ccc(C(F)(F)F)cc2)O1 | 1.05% (inactive)
9 | CCCNC(=O)N1C[C@@H](O)COC[C@@H]2O[C@@H](CC(=O)O)CC[C@H]21 | 0.047% (inactive)
10 | Cn1cnc([N+](=O)[O-])c1Nc1ccccc1O | 2.42% [at 12.5 µM] (inactive)
11 | COc1ccc(S(=O)(=O)Nc2ccc3c(c2)C(=O)N([C@@H](C)CO)C[C@H](C)[C@@H](CN(C)C(=O)NC(C)C)OCCCC[C@H](C)O3)cc1 | 15.2% (inactive)
12 | O=C(NC1CCCC1)[C@@H]1[C@@H](CO)[C@@H]2Cn3c(ccc(-c4ccc(F)cc4)c3=O)[C@H]1N2Cc1cocn1 | 1.2% (inactive)
13 | Cc1cc(C(=O)N/N=C\C(Br)=C\c2ccccc2)c(C)o1 | 1.4% [at 12.5 µM] (inactive)
14 | CC(C)NC(=O)N(C)C[C@@H]1Oc2c(NC(=O)c3cnccn3)cccc2C(=O)N([C@@H](C)CO)C[C@@H]1C | 4.6% (inactive)
15 | C[C@@H]1CN([C@@H](C)CO)C(=O)c2cc(NC(=O)Nc3cccc4ccccc34)ccc2O[C@H]1CN(C)Cc1ccc(Oc2ccccc2)cc1 | -7.47% (inactive)
16 | C[C@H]1CCCCO[C@@H](CN(C)C(=O)Nc2cccc3ccccc23)[C@@H](C)CN([C@@H](C)CO)C(=O)c2cc(NS(=O)(=O)c3cn(C)cn3)ccc2O1 | -0.833% (inactive)
17 | C[C@@H]1CCCCO[C@@H](CN(C)S(=O)(=O)c2cn(C)cn2)[C@@H](C)CN([C@@H](C)CO)C(=O)c2cc(NC(=O)Nc3ccc(C(F)(F)F)cc3)ccc2O1 | -9.96% (inactive)
18 | CC1CCCCC1NC(=O)/C(C#N)=C/C=C/c1ccccc1[N+](=O)[O-] (configuration not stated) | 102% [at 12.5 µM] (active)
19 | CC(=O)N1CC[C@@H]2[C@@H](CO)N(C)c3ccc(-c4ccc(C#N)cc4)cc3[C@@H]21 | -2.99% (inactive)
20 | CS(=O)(=O)N(CC(=O)Nc1ccc(Cl)c(Cl)c1)C1CCCCC1 | 174% [at 12.5 µM] (active)
21 | COc1ccc(F)cc1S(=O)(=O)Nc1ccc2c(c1)OCO2 | 99.7% [at 12.5 µM] (active)
22 | CCN(CC)S(=O)(=O)c1cc(C(=O)Nc2ccccn2)ccc1C | -6.4% [at 12.5 µM] (inactive)
23 | CCOc1ccc(S(=O)(=O)Nc2ccncc2)c(C)c1C | 20.9% [at 12.5 µM] (inactive)

Row | SMILES | activation (reporter increase)
24 | O=C(Oc1ccc(C(=S)N2CCOCC2)cc1)c1ccc(F)cc1 | 330% [at 12.5 µM] (active)
25 | COc1ccc(S(=O)(=O)Nc2ccc(F)cc2)c(C)c1C | 231% [at 12.5 µM] (active)
26 | Cc1cc(-c2ccc(C)c(S(=O)(=O)NCCCN(Cc3ccccc3)C(C)C)c2)on1 | 46.4% [at 12.5 µM] (inactive)
27 | O=C(Nc1cccc(S(=O)(=O)NC2=NCCC2)c1)c1ccc(F)cc1F | 0.138% [at 12.5 µM] (inactive)
28 | CCC(=O)N1[C@@H]2c3ccc(-c4cccnc4)c(=O)n3C[C@H]1[C@H](CO)[C@H]2C(=O)N1CCc2ccccc2C1 | 2.45% (inactive)
29 | COc1ccc(CNS(=O)(=O)c2cc(-c3cc(C)no3)ccc2C(C)C)cc1 | 200% [at 12.5 µM] (active)
30 | COc1ccccc1CNS(=O)(=O)c1cc2c3c(c1)CCC(=O)N3CCC2 | 6.96% [at 12.5 µM] (inactive)
31 | CC(=O)N(C)C[C@@H]1Oc2cc(-c3cccnc3)ccc2S(=O)(=O)N([C@@H](C)CO)C[C@H]1C | 0.602% (inactive)
32 | COCC(=O)Nc1ccc2c(c1)C(=O)N(C)[C@@H]1CC[C@@H](CC(=O)NCc3cccc(F)c3)O[C@@H]1CO2 | 41.7% (inactive)
33 | CCOC(=O)c1c(S(=O)(=O)NCC(=O)Nc2ccc(C)cc2)c(C)n(C)c1C | 3.19% [at 12.5 µM] (inactive)
34 | COc1cccc(-n2cc3c(c2-c2ccccc2)c(=O)n(C)c(=O)n3C)c1 | 13% [at 12.5 µM] (inactive)
35 | O=C(N[C@@H]1CC[C@H](CCn2cc(C3CC3)nn2)O[C@H]1CO)c1cccnc1 | -7.57% (inactive)
36 | Cc1noc(C)c1NC(=O)Nc1ccc2c(c1)C(=O)N([C@H](C)CO)C[C@@H](C)[C@H](CN(C)C(=O)Nc1cccc3ccccc13)OCCCC[C@@H](C)O2 | 0.113% (inactive)
37 | CN1C(=O)c2cc(NS(=O)(=O)c3ccc(Cl)cc3)ccc2OC[C@H]2O[C@@H](CC(=O)O)CC[C@H]21 | 37.8% (inactive)
38 | O=C(C[C@@H]1CC[C@@H]2[C@H](COC[C@@H](O)CN2Cc2ccc(F)cc2)O1)NCc1ccncn1 | 5.81% (inactive)
39 | CN(C)CCCNC(=O)C[C@@H]1C=C[C@H](NC(=O)Cc2cccnc2)[C@H](CO)O1 | 15.8% (inactive)
40 | Cc1noc(C)c1NC(=O)N(C)C[C@H]1OCc2cn(nn2)CCCC(=O)N([C@@H](C)CO)C[C@H]1C | 0.754% (inactive)
41 | C[C@H](CO)N1C[C@H](C)[C@H](CN(C)C(=O)NC2CCCCC2)OCCCC[C@H](C)Oc2ccc(NC(=O)Nc3ccc4c(c3)OCO4)cc2C1=O | -2.47% (inactive)
42 | COc1ccc(CN(C)C[C@H]2OCCCC[C@@H](C)Oc3ccc(NS(=O)(=O)c4ccccc4)cc3C(=O)N([C@@H](C)CO)C[C@@H]2C)cc1 | -4.79% (inactive)
43 | C[C@H](CO)N1C[C@H](C)[C@@H](CN(C)Cc2ccc3c(c2)OCO3)Oc2c(NC(=O)C3CCOCC3)cccc2C1=O | 319% (active)
44 | C[C@@H]1CN([C@@H](C)CO)S(=O)(=O)c2ccc(-c3cccc(C(=O)N(C)C)c3)cc2O[C@@H]1CN(C)C(=O)Nc1ccccc1 | 18.2% (inactive)
45 | C[C@@H]1CN([C@@H](C)CO)C(=O)c2cc(-c3cncnc3)cnc2O[C@H]1CN(C)C(=O)c1cccc(F)c1 | -0.099% (inactive)
46 | CCCN1C[C@H](C)[C@@H](OC)CN(C)C(=O)c2ccc(NC(=O)CC)cc2OC[C@@H]1C | 4.54% (inactive)

Row | SMILES | activation (reporter increase)
47 | CC1=C(C)CC(C(=O)NNC(=O)c2csc3c2CCC(C(C)(C)C)C3)C(C(=O)O)C1 (configuration not stated) | -0.996% [at 12.5 µM] (inactive)
48 | CN1C(=O)c2cc(NC(=O)c3cscn3)ccc2OC[C@@H]2O[C@H](CC(=O)N3CCCCC3)CC[C@H]21 | 4.63% (inactive)
49 | COc1ccc(OC)c(-n2cc3c(=O)n(C)c(=O)n(C)c3c2)c1 | 102% [at 12.5 µM] (active)
50 | OC[C@@H]1[C@H](c2ccc(C#CC3CC3)cc2)[C@@H]2CN(CCC(F)(F)F)CCCCN12 | 12.9% (inactive)
51 | CCN(C[C@@H]1[C@H](c2ccccc2)[C@@H](CO)N1CC1CC1)C(=O)c1ccccn1 | -7.14% (inactive)
52 | CC(C)c1cc(C(=O)N/N=C/C(Br)=C/c2ccccc2)n[nH]1 | 122% [at 12.5 µM] (active)
53 | COc1ccc(OCCCC(=O)NCCc2ccccc2)cc1 | 223% [at 12.5 µM] (active)
54 | COc1ccc(NC(=O)N(C)C[C@H]2Oc3ccc(NS(=O)(=O)c4ccc(C)cc4)cc3C(=O)N([C@@H](C)CO)C[C@H]2C)cc1 | 3.8% (inactive)
55 | C[C@H]1CN([C@@H](C)CO)C(=O)c2cccc(NC(=O)Nc3ccc(F)cc3)c2O[C@H]1CN(C)S(=O)(=O)c1cn(C)cn1 | 4.09% (inactive)
56 | CN(C)C(=O)[C@@H]1[C@@H](CO)[C@@H]2Cn3c(cccc3=O)[C@H]1N2CC1CCCCC1 | -3.4% (inactive)
57 | CN1C(=O)c2cc(NC(=O)c3ccc(F)c(F)c3)ccc2OC[C@H]2O[C@@H](CC(=O)N3CCCCC3)CC[C@H]21 | -8.45% (inactive)
58 | COc1ccc(F)cc1S(=O)(=O)NCC(c1ccc2c(c1)OCO2)N1CCN(C)CC1 (configuration not stated) | 2.63% [at 12.5 µM] (inactive)
59 | O=[N+]([O-])c1ccccc1/C=C/CN1CCCC(CO)C1 (configuration not stated) | 4.13% [at 12.5 µM] (inactive)
60 | COc1ccc(CN(C)C[C@H]2Oc3c(NS(=O)(=O)c4ccccc4)cccc3C(=O)N([C@@H](C)CO)C[C@H]2C)cc1 | 4.79% (inactive)
61 | COCCNC(=O)C[C@@H]1CC[C@H]2[C@H](COc3ccc(NS(=O)(=O)c4ccc(Cl)cc4)cc3C(=O)N2C)O1 | 12.5% (inactive)
62 | COc1ccc(/C=C/C(=O)c2c(O)cc(OC)cc2OC)cc1 | 2.04% [at 12.5 µM] (inactive)
63 | O=C(NN=Cc1ccccc1)c1ccccc1 | -2.03% [at 12.5 µM] (inactive)
64 | Cc1cc(C(C)(C)C)cc(S(=O)(=O)Nc2ccc(C(=O)O)cc2)c1C | 165% [at 12.5 µM] (active)
65 | CN(C)C(=O)C[C@@H]1CC[C@H]2[C@@H](COC[C@H](O)CN2S(=O)(=O)c2ccccc2)O1 | 0.2% (inactive)
66 | Cc1noc(C)c1NC(=O)Nc1ccc2c(c1)CC(=O)N([C@@H](C)CO)C[C@@H](C)[C@H](CN(C)Cc1ccc(Oc3ccccc3)cc1)O2 | -3.38% (inactive)
67 | CC(=O)N(C)C[C@H]1Oc2ncc(-c3cccc(F)c3)cc2C(=O)N([C@@H](C)CO)C[C@H]1C | -3.49% (inactive)
